Results reported in PubChem BioAssay (NCATS).
Results filed as inconclusive are left out. Entries that show only a call come without a potency. Active and inactive are the calls of the source. Unless noted, the call rests on the fitted dose curve; in most records, active means well fitted curve in the direction sought with a large enough effect; inconclusive means small, poorly fitted or top-dose-only effect, or another doubt; inactive means no such curve, though single readings can be large; an effect the other way counts as inactive or inconclusive.

Legend:
[1] = molecular target: Endonuclease 4 (Escherichia coli (strain K12)) (UniProt P0A6C1); experiment: Counterscreen for APE1 Inhibitors: qHTS Validation Assay for Inhibitors of Endonuclease IV (AID 1708)
Outline: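 Concentration-response counterscreen run identically to the APE1 assay: 15 min room-temperature preincubation of 2 nM enzyme with compound, reaction started with 50 nM quenched abasic DNA, progress taken from kinetic fluorescence.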

[2] = qHTS for differential inhibitors of proliferation of Plasmodium falciparum line 3D7 (AID 1876); further: potency means the concentration at half of the fitted maximal effect
[3] = qHTS for differential inhibitors of proliferation of Plasmodium falciparum line D10 (AID 1877);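 further: parasites grown with compound for 72 h before DNA staining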; further: potency means the concentration at half of the fitted maximal effect
[4] = qHTS for differential inhibitors of proliferation of Plasmodium falciparum line Dd2 (AID 1882); details: Potency: Plasmodium falciparum Dd2 proliferation inhibition; further: nearly all actives have a fitted effect of over 65% in size; further: potency means the concentration at half of the fitted maximal effect
Outline: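 Dd2-infected erythrocytes (0.3% parasitemia, 2.5% hematocrit final) incubated with compound 72 h at 37 C, 5% CO2; lysed with saponin/Triton buffer containing SYBR Green I, incubated overnight in the dark, then read by fluorescence (485/535 nm). Normalized to 0.29 uM artemisinin and DMSO.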

[5] = qHTS for differential inhibitors of proliferation of Plasmodium falciparum line HB3 (AID 1886); details: Potency: Plasmodium falciparum HB3 proliferation inhibition;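 further: parasites grown with compound for 72 h before SYBR Green readout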; further: potency means the concentration at half of the fitted maximal effect
[6] = qHTS Assay for Identification of Small Molecule Inducers of Hypoxia Response (AID 2120; active means well fitted curve in the direction sought with a large enough effect in the signal ratio, with a control signal flat, not every such curve was filed as active; the % refers to the signal ratio)
Outline: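 ME-180 HRE-bla cells plated in Opti-MEM/0.5% dialyzed FBS, rested 4-5 h, then dosed with compound titrations by pin tool. After 17 h at 37 degrees C, CCF4 dye loaded 2.5 h at RT; 460/530 nm ratio gave %Activity and AC50.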

[7] = qHTS for differential inhibitors of proliferation of Plasmodium falciparum line 7G8 (AID 1815);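 further: parasite growth measured after three days of incubation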; further: potency means the concentration at half of the fitted maximal effect
[8] = qHTS for differential inhibitors of proliferation of Plasmodium falciparum line GB4 (AID 1816); details: Potency: Plasmodium falciparum GB4 proliferation inhibition;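 further: parasite growth measured after 72 h incubation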; further: potency means the concentration at half of the fitted maximal effect
[9] = qHTS for differential inhibitors of proliferation of Plasmodium falciparum line W2 (AID 1883); details: Potency: Plasmodium falciparum W2 proliferation inhibition;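 further: parasites grown with compound for 72 h before lysis and staining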; further: potency means the concentration at half of the fitted maximal effect
[10] = qHTS Assay for Modulators of Human Peripheral Myelin Protein 22 (PMP22) Expression/Activity (AID 1967; active means well fitted curve in the direction sought with a large enough effect in the signal ratio; the % refers to the signal ratio)
Outline: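 MSC80 mouse Schwann cells stably carrying Pmp22 promoter–green click beetle luciferase plus EF-alpha–red luciferase control were dosed for 24h at 37 °C. Dual-colour luminescence was filter-overlap corrected; %Activity came from green/red ratio versus untreated cells.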

SMILES	outcome [1]	Potency [2]	Potency [3]	Potency [4]	Potency [5]	outcome [6]	Potency [7]	Potency [8]	Potency [9]	outcome [10]
COC(=O)[C@H]1[C@H]2C[C@H]3c4[nH]c5ccccc5c4CCN3C[C@H]2CC[C@@H]1O	inactive	inactive	inactive	inactive	inactive	–	–	–	–	–
O=C(O)CCCCC(=O)O	–	–	–	–	–	inactive	–	–	–	–
CC(C)COC(=O)OCN1C(=O)CN(CCN2CC(=O)N(COC(=O)OCC(C)C)C(=O)C2)CC1=O	inactive	inactive	inactive	inactive	inactive	–	inactive	inactive	–	–
CC(O)C(=O)O (centres undefined)	–	–	–	–	–	inactive	–	–	–	–
CN=C(NC#N)Nc1ccc(C2=NNC(=O)CC2C)cc1 (centres undefined)	inactive	inactive	inactive	inactive	inactive	–	–	inactive	inactive	–
CC(CCc1ccccc1)NCC(O)c1ccc(O)c(C(N)=O)c1 (centres undefined)	inactive	10 µM (active)	12.6 µM (active)	–	12.6 µM (active)	–	7.94 µM (active)	10 µM (active)	8.91 µM (active)	inactive
Nc1cc(Cl)c(NC2=NCCN2)c(Cl)c1	–	inactive	inactive	inactive	inactive	–	inactive	–	–	inactive
O=C1CCC(c2ccc(-n3ccnc3)cc2)=NN1	inactive	inactive	inactive	inactive	inactive	–	inactive	inactive	inactive	inactive
C[C@@H]1C(=O)NC2=Nc3cccc(Cl)c3CN21	inactive	inactive	inactive	inactive	inactive	–	inactive	–	–	inactive
CNCCC=C1c2ccccc2CCc2ccccc21	inactive	11.2 µM (active)	–	2.82 µM (active)	11.2 µM (active)	–	7.08 µM (active)	5.62 µM (active)	2.24 µM (active)	–
CCCCCCc1ccc(O)cc1O	–	–	–	–	–	inactive	–	–	–	–
COC1=CC(=O)C[C@@H](C)[C@]12Oc1c(Cl)c(OC)cc(OC)c1C2=O	–	–	–	–	–	inactive	–	–	–	–
O=C(O)c1cc2cc(Cc3cccnc3)ccc2o1	inactive	inactive	inactive	inactive	inactive	–	inactive	inactive	inactive	inactive
CC(=O)O[C@]1(C(C)=O)CC[C@H]2[C@@H]3C[C@H](C)C4=CC(=O)CC[C@]4(C)[C@H]3CC[C@@]21C	–	–	–	–	–	inactive	–	–	–	–
COc1cc(-c2ccc(=O)[nH]n2)ccc1OC(F)F	inactive	inactive	inactive	inactive	inactive	–	inactive	inactive	inactive	–
COc1cc(NS(C)(=O)=O)ccc1Nc1c2ccccc2nc2ccccc12	–	0.891 µM (active)	1.41 µM (active)	2.51 µM (active)	1.41 µM (active)	–	1 µM (active)	0.891 µM (active)	1 µM (active)	–

SMILES	outcome [1]	Potency [2]	Potency [3]	Potency [4]	Potency [5]	outcome [6]	Potency [7]	Potency [8]	Potency [9]	outcome [10]
C1CCc2nnnn2CC1	inactive	inactive	inactive	inactive	inactive	–	inactive	inactive	inactive	inactive
CC(=O)Oc1ccc(C(c2ccc(OC(C)=O)cc2)c2ccccn2)cc1	–	–	–	–	–	inactive	–	–	–	–
Oc1ccc(O)cc1	–	11.2 µM (active)	–	–	12.6 µM (active)	–	8.91 µM (active)	–	12.6 µM (active)	–
N[C@H](CO)C(=O)O	inactive	inactive	inactive	inactive	–	–	inactive	inactive	inactive	–
Nc1ccc(C(=O)O)cc1	–	–	–	–	–	inactive	–	–	–	–
C[C@]12CC[C@@H]3c4ccc(O)cc4CC[C@H]3[C@@H]1CC[C@@H]2O	inactive	–	–	inactive	inactive	–	inactive	–	–	–
CCC(NC(C)C)C(O)c1ccc(O)c(O)c1 (centres undefined)	inactive	12.6 µM (active)	12.6 µM (active)	7.08 µM (active)	8.91 µM (active)	–	11.2 µM (active)	12.6 µM (active)	8.91 µM (active)	inactive
CNCCC(Oc1ccccc1C)c1ccccc1 (centres undefined)	inactive	–	inactive	–	inactive	–	7.94 µM (active)	–	–	–
N[C@@H](Cc1cnc[nH]1)C(=O)O	inactive	inactive	inactive	inactive	inactive	–	inactive	inactive	inactive	inactive
O=c1ccc2ccccc2o1	–	–	–	–	–	inactive	–	–	–	–
C=CCc1ccc(O)c(OC)c1	–	–	–	–	–	inactive	–	–	–	–
CN1C2CCC1CC(OC(=O)c1c[nH]c3ccccc13)C2 (centres undefined)	inactive	10 µM (active)	11.2 µM (active)	–	–	–	7.08 µM (active)	11.2 µM (active)	8.91 µM (active)	inactive
CCCn1c(=O)[nH]c(=O)c2[nH]cnc21	inactive	inactive	inactive	inactive	inactive	–	inactive	inactive	inactive	inactive
C[N+]1(CCCCC[N+]2(C)CCCC2)CCCC1	–	inactive	inactive	inactive	inactive	–	inactive	inactive	inactive	–
CC1(C)CCC(NC(=O)[C@@H](N)CCC(=O)O)CC1	inactive	inactive	inactive	inactive	inactive	–	inactive	inactive	inactive	inactive
